Reference: PubChem BioAssay (NCATS)
Results filed as inconclusive are left out. Calls come from the whole dose curve; as a rule, active = well fitted curve in either direction with a large enough effect (not every such curve was filed as active); inconclusive = small, poorly fitted or top-dose-only effect, or another doubt; inactive = flat fitted curve, though single readings scatter.

Assay: AP1 Signaling Pathway (AID 357);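 note: ME-180 reporter cells stimulated with EGF at its EC50 level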
Conditions: ME-180 (cervical carcinoma) AP-1-bla reporter, EGF-induced, beta-lactamase ratio, 5 h; at 17.2 µM (top of the series) unless noted
Summary of the method: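 First, ME-180 AP-1-bla cells were cultured overnight at 37 °C in low-serum Opti-MEM. Next, titrated compounds with EC50 EGF were incubated 5 hours. Finally, CCF4 was added for 2.5 hours and the 460/530 nm ratio recorded.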
% is set by controls: 0 for no effect and ±100 for the full control effect.

Activity change, negative = inhibition, inactive:
Cc1ccc(-n2ncc3c(NCCCN4CCCC4=O)ncnc32)c(C)c1 -15.8%, CCOC(=O)c1cc(C)n(-c2ccc(OC)c(OC)c2)c1C -17.8%, CCNC(=O)N(C(=O)NCC)n1c(C)nnc1C 6.49%, COc1ccc(/C(O)=C2/C(=O)C(=O)N(CCCN(C)C)C2c2ccco2)cc1Cl (centres undefined) 9.29%, Cc1cc(=O)oc(C)c1C(=O)NCCC1=CCCCC1 12.2%, CCCC(CCC(=O)Nc1ccc(C(=O)OC)cc1)C(=O)O (centres undefined) -9.55%, c1ccc(-n2c(Cc3cccnc3)nc3cnccc32)cc1 -10.4%, COc1cccc(C2/C(=C(/O)c3cnn(-c4ccccc4)c3C)C(=O)C(=O)N2CCN(C)C)c1 (centres undefined) 3.35%, COC(=O)c1[nH]c(C)c(/C(O)=C2\C(=O)C(=O)N(CCN3CCOCC3)C2c2cccnc2)c1C (centres undefined) 0.561%, COC(=O)c1ccc(N2C(=O)CC(N3CCN(C(=O)c4ccco4)CC3)C2=O)cc1 (centres undefined) 3.9%, C=C(Br)Cn1c(CCCC)nc2ccccc21 -12.4%, O=S(CCc1ccncc1)Cc1ccccc1 (centres undefined) 9.28%, Cc1cc(=O)oc(C)c1C(=O)NCCNC(=O)c1c(C)cc(=O)oc1C 7.25%, CC12CN3CC(C)(CN(C1)C3c1ccc(Cl)cc1Cl)C2O (centres undefined) 3.94%, COc1ccc2c(c1)[nH]c1c(=O)n(CCN(C)C)cnc12 10.5%, CC1(C)Cc2c(C#N)c(SCc3nc4ccccc4[nH]3)nc(N3CCOCC3)c2CO1 -22.7%, CSc1nc2sc3c(c2c(=O)[nH]1)CCC(C)C3 (centres undefined) 7%, CSc1nc(C)cc(OCCNS(=O)(=O)c2cc(C)ccc2C)n1 -11.3%, Cn1ncc(N=Cc2ccccc2O)c1C(=O)N1CCOCC1 2.72%, COc1ccc(CNC(=O)[C@H](C)NC(=O)C2CCN(S(=O)(=O)c3ccc(C)cc3)CC2)cc1 0.123%, COc1ccc(CC(=O)n2c(CC#N)nc3ccccc32)cc1OC -7.74%, Cc1nc2c(o1)CCc1ccccc1C2N1CCN(C)CC1 (centres undefined) 22.5%, CCOC(=O)c1[nH]c2ccc(Br)cc2c1NC(=O)CCN1CCN(C(=O)OCC)CC1 -25%, O=C(NCc1ccccc1)c1ccc(=O)[nH]n1 2.35%, Cn1c(=O)c2c(nc(NCc3ccc4c(c3)OCO4)n2Cc2ccccc2)n(C)c1=O -13.1%, O=C1[C@@H]2[C@H](C(=O)N1n1cnnc1)[C@H]1C=C[C@@H]2C1 -2.82%, COc1ccc(C2C(C#N)=C(N)Oc3cc(C)n(CCN4CCOCC4)c(=O)c32)cc1OC (centres undefined) 0.457%, Cc1cc(C)n(CC(=O)n2nc(C)cc2C)n1 11.3%, Cc1ccc(-c2nn(CCC(=O)NCC3CCCO3)c(=O)c3ccccc23)cc1 (centres undefined) -6.92%, O=C(O)CC(SCc1ccc(C(=O)O)o1)C(=O)O (centres undefined) 7.18%, CC12CCC(C(=O)N(CCC#N)CCC#N)(CC1=O)C2(C)C (centres undefined) 10.6%, CN1CCc2c(sc3c2C(=O)NC(c2ccco2)N3)C1 (centres undefined) -0.778%, Cc1cccc(C)c1N1C(=O)C2ON(c3ccccc3)C(c3ccncc3)C2C1=O (centres undefined) 1.5%, CCCCSc1nnc(-c2ccc(NC(C)=O)cc2)n1C -14.2%, CC(NC(=O)Nc1ncccn1)(C(F)(F)F)C(F)(F)F 1.93%, CC(=O)OCC(=O)[C@H]1CC[C@H]2[C@@H]3CC=C4C[C@@H](O)CC[C@]4(C)[C@H]3CC[C@]12C 12.9%, O=c1[nH]c(CN(CCO)CCO)nc2c1C1(CCCCC1)Cc1ccccc1-2 8.29%, Cn1c(NCc2ccccc2)nc2c1c(=O)n(Cc1ccccc1)c(=O)n2C -27.4%, Cn1c2c(c(=O)n(C)c1=O)C(NC(=O)c1cccs1)(C(F)(F)F)C(=O)N2 (centres undefined) -2.19%
